Records with an inconclusive call do not appear. Calls of active or inactive are those of the source. Calls come from the whole dose curve; as a rule, active = well fitted curve in the direction sought with a large enough effect in the repeat runs; inconclusive = weak or mixed curves; inactive = no such curve, though single readings can be large; an effect the other way counts as inactive or inconclusive.

We go through 22 molecules from PubChem BioAssay (Tox21).

Assay [1] can be described thus: qHTS assay to identify small molecule antagonists of the glucocorticoid receptor (GR) signaling pathway - cell viability counter screen (AID 720693). Note: nearly all actives have a fitted effect of over 55% in size. Note: potency is the fitted concentration of half-maximal effect. The conditions noted are these: GR-bla HeLa viability, CellTiter-Glo luminescence, 18 h, with 5 nM dexamethasone present; series mostly up to 58.5 µM.
A short description of assay [2]: qHTS assay for identifying genotoxic compounds that show differential cytotoxicity against isogenic chicken DT40 cell lines with known DNA damage response pathways - wild type cell line (AID 743012). Note: nearly all actives have a fitted effect of over 60% in size. Note: potency is the fitted concentration of half-maximal effect. The conditions noted are these: DT40 wild type chicken cells viability, CellTiter-Glo, 40 h; series mostly up to 68.4 µM. In a few lines:
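Parental DNA repair-proficient DT40 cells, 300 per well, were pre-incubated ~0.5 h at 37 C/5% CO2, pin-dosed with compounds in DMSO, then incubated 40 h. Viability was read as CellTiter-Glo luminescence after 30 min at room temperature.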
Background: qHTS replaces the single test concentration by a dilution series.

The nature of assay [3]: qHTS assay for identifying genotoxic compounds that show differential cytotoxicity against isogenic chicken DT40 cell lines with known DNA damage response pathways - Rev3 mutant cell line (AID 743014). Note: nearly all actives have a fitted effect of over 55% in size. Note: potency is the fitted concentration of half-maximal effect. The note with it: chicken DT40 Rev3-/- viability, CellTiter-Glo, 40 h; series mostly up to 68.4 µM.
The nature of assay [4]: qHTS assay for identifying genotoxic compounds that show differential cytotoxicity against isogenic chicken DT40 cell lines with known DNA damage response pathways - Rad54/Ku70 mutant cell line (AID 743015). Note: nearly all actives have a fitted effect of over 60% in size. Note: potency is the fitted concentration of half-maximal effect. The note with it: DT40 Rad54/Ku70 mutant viability, CellTiter-Glo, 40 h; series mostly up to 66.8 µM.
The nature of assay [5]: qHTS assay to identify small molecule antagonists of the androgen receptor (AR) signaling pathway - cell viability counter screen (AID 743033; note: nearly all actives have a fitted effect of over 45% in size). The note with it: AR-bla HEK293 viability, CellTiter-Glo luminescence, 16 h; series mostly up to 58.5 µM.
The nature of assay [6]: qHTS assay to identify small molecule antagonists of the androgen receptor (AR) signaling pathway using the MDA cell line - cell viability counter screen (AID 743041; note: nearly all actives have a fitted effect of over 45% in size; note: potency is the fitted concentration of half-maximal effect). The conditions noted are these: MDA-kb2 viability, CellTiter-Fluor, 16 h, cells co-treated with R1881 androgen agonist; series mostly up to 70.3 µM. The method, boiled down: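 Viability counter screen run alongside the AR antagonist reporter: cells seeded 5 h before compound, R1881 added, 16 h incubation at 37C without CO2, fluorescent CellTiter-Fluor signal quantified.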

In the case of `CC(=O)N[C@@H](C=O)[C@H](O)[C@H](O)[C@@H](O)CO`, the Potency result in assay [1], in assay [2], in assay [3], in assay [4], in assay [5] and in assay [6] was “inactive” each time.
On to `O=C(CCN1CCC(c2ccccc2)C1)c1ccc2c(c1)OCCO2` (configuration not stated), for which the Potency result in assay [1] and in assay [5] was “inactive” each time. For the same molecule, the Potency was 2.66 µM (active) in assay [2], 4.73 µM (active) in assay [3], 4.22 µM (active) in assay [4] and 29.8 µM (active) in assay [6].
Turning to `OCC1(CO)COC(C(Cl)(Cl)Cl)OC1`, the Potency entry in assay [1], in assay [2], in assay [3], in assay [4], in assay [5] and in assay [6] was “inactive” each time.
Take `CCN(CC)CCNC(=O)c1ccc(NS(C)(=O)=O)cc1`: the Potency entry in assay [1], in assay [2], in assay [3], in assay [4], in assay [5] and in assay [6] was “inactive” each time.
In the case of `C=C1C(=C/C=C2\CCC[C@]3(C)[C@@H]([C@H](C)CCCC(C)C)CC[C@@H]23)C[C@@H](O)C[C@@H]1O`, the Potency is 21.3 µM (active) in assay [1], 5.96 µM (active) in assay [2], 13.3 µM (active) in assay [3] and 6.68 µM (active) in assay [4]. Moreover, the Potency entry in assay [5] and in assay [6] was “inactive” throughout.
Regarding `CN=C(N)NCCC[C@H](N)C(=O)O`, the Potency entry in assay [1], in assay [2], in assay [3], in assay [4], in assay [5] and in assay [6] was “inactive” each time.
Regarding `O=C(Cn1cnnn1)N[C@@H]1C(=O)N2C(C(=O)O)=C(CSc3nncs3)CS[C@H]12`, the Potency entry in assay [1], in assay [2], in assay [3], in assay [4], in assay [5] and in assay [6] was “inactive” throughout.
Consider `CCCCCCCCCCCCN1CCCC1=O`, for which the Potency in assay [1] was 43.6 µM (active); in assay [2], 24.3 µM (active); in assay [3], 30.6 µM (active); in assay [4] it was 30.6 µM (active). Also, the Potency result in assay [5] and in assay [6] was “inactive” each time.
Consider `CC(C)(S)C(=O)N[C@@H](CS)C(=O)O`, for which the Potency result in assay [1], in assay [2], in assay [3], in assay [4], in assay [5] and in assay [6] was “inactive” throughout.
Turning to `O=C1CC[C@@H](C(=O)N[C@H]2C[C@@H]2c2ccccc2)N1`, the Potency entry in assay [1], in assay [2], in assay [3], in assay [4], in assay [5] and in assay [6] was “inactive” each time.
On to `O=C1[O][Bi][O]c2ccccc21`, for which the Potency result in assay [1], in assay [2], in assay [3], in assay [4], in assay [5] and in assay [6] was “inactive” throughout.
In the case of `COc1c(Br)cc(Br)c(C)c1Br`, the Potency result in assay [1], in assay [2], in assay [3], in assay [4], in assay [5] and in assay [6] was “inactive” throughout.
Regarding `CCN(CC)CC#CCOC(=O)C(O)(c1ccccc1)C1CCCCC1` (configuration not stated), the Potency result in assay [1], in assay [5] and in assay [6] was “inactive” throughout. For the same molecule, the Potency was 11.9 µM (active) in assay [2], 13.3 µM (active) in assay [3] and 26.6 µM (active) in assay [4].
On to `CC(C)(C)C(=O)OCC(=O)[C@H]1CC[C@H]2[C@@H]3CCC4=CC(=O)CC[C@]4(C)[C@H]3CC[C@]12C`, for which the Potency entry in assay [1], in assay [2], in assay [3], in assay [4], in assay [5] and in assay [6] was “inactive” throughout.
With `CCOc1ccc(S(=O)(=O)O)c2cccnc12`, the Potency entry in assay [1], in assay [2], in assay [3], in assay [4], in assay [5] and in assay [6] was “inactive” each time.
As for `CC(=O)O[C@H]1C[C@@H]2CC[C@@H]3[C@H](CC[C@@]4(C)[C@H]3C[C@H]([N+]3(C)CCCCC3)[C@@H]4OC(C)=O)[C@@]2(C)C[C@@H]1[N+]1(C)CCCCC1`, the Potency entry in assay [1], in assay [2], in assay [3], in assay [4], in assay [5] and in assay [6] was “inactive” each time.
For `NCCO/C=C/[C@H](N)C(=O)O`, the Potency result in assay [1], in assay [2], in assay [3], in assay [4], in assay [5] and in assay [6] was “inactive” in each case.
As for `C/C(=C\C(=O)OCCCCCCCCC(=O)O)C[C@@H]1OC[C@H](C[C@@H]2O[C@H]2[C@@H](C)[C@H](C)O)[C@@H](O)[C@H]1O`, the Potency entry in assay [1], in assay [5] and in assay [6] was “inactive” throughout. Further, the Potency in assay [2] was 1.5 µM (active); in assay [3] it was 1.5 µM (active); in assay [4] it was 2.37 µM (active).
For the molecule `c1ccc2cc3c4ccccc4c4ccccc4c3cc2c1`, the Potency result in assay [1], in assay [2], in assay [3], in assay [4], in assay [5] and in assay [6] was “inactive” in each case.
For the molecule `CC(C)C[C@H](NC(=O)[C@@H](COC(C)(C)C)NC(=O)[C@H](Cc1ccc(O)cc1)NC(=O)[C@H](CO)NC(=O)[C@H](Cc1c[nH]c2ccccc12)NC(=O)[C@H](Cc1cnc[nH]1)NC(=O)[C@@H]1CCC(=O)N1)C(=O)N[C@@H](CCCN=C(N)N)C(=O)N1CCC[C@H]1C(=O)NNC(N)=O`, the Potency entry in assay [1], in assay [2], in assay [3], in assay [4], in assay [5] and in assay [6] was “inactive” throughout.
For the molecule `CC(=O)OCC(=O)[C@@]1(O)CC[C@H]2[C@@H]3CCC4=CC(=O)CC[C@]4(C)C3=CC[C@@]21C`, the Potency entry in assay [1], in assay [2], in assay [3], in assay [4], in assay [5] and in assay [6] was “inactive” in each case.
On to `O=C(O)CCCC/C=C(\c1ccccc1)c1cccnc1`, for which the Potency result in assay [1], in assay [2], in assay [3], in assay [4], in assay [5] and in assay [6] was “inactive” throughout.
